Assay outcomes: PubChem BioAssay, The Scripps Research Institute Molecular Screening Center
PAFAH2 FP inh – inhibitors of human PAFAH2. inhibition, % at 3.39 µM. Q99487. recombinant PAFAH2, FP-rhodamine activity probe, fluorescence polarization. AID 492956. hit rate 0.99% among 340,000;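 active = inhibition above the mean over all tested compounds plus 3 SD, cut at about 30% in these data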;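 note: inhibitors block probe labeling of enzyme so polarization drops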
PAFAH1B2 FP inh – PAFAH1B2 (human) inhibition | P68402 | recombinant PAFAH1B2, FP-rhodamine activity probe, fluorescence polarization | inhibition, % at 3.39 µM | hit rate 1.2% among 340,000;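 active = inhibition above the mean of all tested compounds plus 3 SD, cut at about 24% in these data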
Target sequence (P68402 whole entry, looked up): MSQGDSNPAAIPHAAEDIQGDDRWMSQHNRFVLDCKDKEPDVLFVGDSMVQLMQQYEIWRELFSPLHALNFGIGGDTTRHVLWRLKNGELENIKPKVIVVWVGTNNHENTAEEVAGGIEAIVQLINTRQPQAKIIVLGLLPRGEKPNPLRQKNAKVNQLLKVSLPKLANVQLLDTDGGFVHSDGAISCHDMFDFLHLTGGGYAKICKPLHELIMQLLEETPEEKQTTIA
LYPLA1 counter – counter-screen for PME1 inhibitors: inhibitors of human LYPLA1; recombinant LYPLA1, FP-Rh probe fluorescence polarization; inhibition, % at 5.9 µM; hit rate 0.16% among 320,000; AID 2174;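 active = inhibition above the mean of all tested compounds plus 3 SD, set per campaign, cut at about 14% in these data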;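 note: inhibitors block serine hydrolase probe labeling of LYPLA1 so polarization falls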
Target sequence (O75608 whole entry, looked up): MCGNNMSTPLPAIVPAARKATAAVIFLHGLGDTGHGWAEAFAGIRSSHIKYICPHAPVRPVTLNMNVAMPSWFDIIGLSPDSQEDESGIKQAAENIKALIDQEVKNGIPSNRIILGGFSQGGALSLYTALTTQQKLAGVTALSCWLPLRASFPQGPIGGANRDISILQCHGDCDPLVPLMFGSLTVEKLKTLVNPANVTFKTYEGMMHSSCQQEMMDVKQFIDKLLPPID
LYPLA2 inh – blocks human lysophospholipase 2, a PME1 counter-screen; O95372; recombinant LYPLA2, FP-Rh probe fluorescence polarization; inhibition, % at 5.9 µM; hit rate 0.38% among 320,000; AID 2177;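 active = inhibition above the screen-wide mean plus 3 SD, limit set per campaign, cut at about 26% in these data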
Target sequence (O95372 whole entry, looked up): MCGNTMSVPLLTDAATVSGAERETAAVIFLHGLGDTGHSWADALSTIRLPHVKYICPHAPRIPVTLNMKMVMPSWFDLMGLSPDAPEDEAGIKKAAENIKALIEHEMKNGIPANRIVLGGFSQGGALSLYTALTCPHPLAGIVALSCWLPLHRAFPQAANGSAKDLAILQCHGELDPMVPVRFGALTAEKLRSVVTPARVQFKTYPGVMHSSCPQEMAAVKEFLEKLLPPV
pPAFAH FP inh – inhibitors of human plasma PAF acetylhydrolase (pPAFAH) | recombinant pPAFAH, FP-rhodamine probe fluorescence polarization | inhibition, % at 3.39 µM | hit rate 1.5% among 330,000 | AID 463082;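 active = inhibition above the mean inhibition across the screen plus 3 SD, cut at about 25% in these data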;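 note: inhibitors block binding of the rhodamine activity-based probe so polarization drops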
PAFAH1B3 FP inh – PAFAH1B3 (human) inhibition | Q15102 | recombinant PAFAH1B3, FP-rhodamine probe, fluorescence polarization | inhibition, % at 3.39 µM | hit rate 0.28% among 340,000 | AID 492972;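 active = inhibition above the screen-wide average of all tested compounds plus 3 SD, cut at about 25% in these data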
PAFAH1B3 confirm – PAFAH1B3 (human) inhibition, confirmed; shares compounds with PAFAH1B3 FP inh; recombinant PAFAH1B3, FP-Rh activity-based probe, fluorescence polarization; inhibition, % at 3.39 µM; hit rate 30% among 390; AID 493032;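 active = average inhibition over triplicate runs above the hit cutoff set in the earlier primary screen, cut at about 25% in these data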
Large screens that a line does not name were inactive (follow-up assays come after a bar, where shown). Compounds with a hit are over-represented: about 2.9% of the library has one in this group of screens.

Cc1[nH]n(-c2ccccc2)c(=O)c1N=Nc1c(O)cc(S(=O)(=O)N(C)C)c2ccccc12	PAFAH1B3 FP inh 27 | PAFAH1B3 confirm inactive
CCNc1nc(NCC)n2c(SCC(=O)Nc3ccc(CC)cc3)nnc2n1	none
Cc1cccc(NC(=O)CN2C(=O)N/C(=C\c3ccc(-c4cccc(C(=O)O)c4)o3)C2=O)c1	PAFAH1B3 FP inh 81 | PAFAH1B3 confirm 76
CC1CCc2sc(C(=O)NC3CCN(Cc4ccccc4)CC3)cc2C1 (stereo unspecified)	none
Cc1cc(C)cc(NC(=O)CSc2nc3ccccc3nc2N2CCCCC2)c1	none
CCOC(=O)c1c(C)oc2c1c(C=NCCO)c(O)c1ccccc12	PAFAH1B3 FP inh 30 (no result: LYPLA1 counter, LYPLA2 inh, pPAFAH FP inh) | PAFAH1B3 confirm inactive
Oc1ccc(Cl)cc1CNc1cccc2cccnc12	PAFAH1B3 FP inh 28 | PAFAH1B3 confirm inactive
Cc1cccnc1Nc1nc(-c2ccc(O)c(O)c2)cs1	none
O=c1c2c(C(F)(F)F)cc(C(F)(F)F)nc2[nH]n1-c1ccccc1	none
O=C(NCc1ccco1)c1cccc(Nc2nc3ccc(Br)cc3[nH]2)c1	PAFAH1B3 FP inh 32 | PAFAH1B3 confirm inactive
CCOc1ccccc1/C=C/c1nc2ccccc2[nH]c1=O	PAFAH1B3 FP inh 28 (no result: LYPLA1 counter, LYPLA2 inh, pPAFAH FP inh) | PAFAH1B3 confirm inactive
Cc1ccc(S(=O)(=O)/N=C2\C=C(NS(=O)(=O)c3ccccc3)C(=O)c3ccccc32)c(C)c1	none (no result: LYPLA1 counter, LYPLA2 inh, pPAFAH FP inh)
Cn1c2ccccc2c(=O)c2ccc(C#Cc3ccc(N)cc3)cc21	PAFAH1B3 FP inh 35 | PAFAH1B3 confirm inactive
S=c1[nH]nc(Cc2ccccc2)n1-c1ccccc1	none
Cc1cc(C(=O)O)ccc1-n1c(C)cc(C=C2C(=O)c3ccccc3C2=O)c1C	none
COc1cc(/C=C2\C(=N)N3N=C(N4CCOCC4)SC3=NC2=O)ccc1OC(=O)c1ccccc1	none
O=C(O)c1cccc(NN=C2c3ccccc3-c3ccccc32)c1	PAFAH1B3 FP inh 42 (no result: LYPLA1 counter, LYPLA2 inh, pPAFAH FP inh) | PAFAH1B3 confirm 31
CCCN1CCCc2cc(CN)ccc21	PAFAH1B3 FP inh 30 | PAFAH1B3 confirm inactive
COC(=O)c1cccnc1NC(=S)NC1CCCCC1	none
O=C(NN=c1c(=O)c2ccccc2c1=O)c1ccccc1	PAFAH1B3 FP inh 38 | PAFAH1B3 confirm 32
O=C1ON=C(c2ccccc2)/C1=C/c1ccc(O)c(O)c1	PAFAH1B3 FP inh 29 | PAFAH1B3 confirm 47
O=C(C[C@@H]1C/C=C\CC[C@@H](Cc2ccc(F)cc2)C(=O)OC[C@@H]2CCCN2C1=O)N[C@H](CO)Cc1ccccc1	none (no result: LYPLA1 counter, LYPLA2 inh)
CCCn1c(=N)c(S(=O)(=O)c2ccccc2)cc2c(=O)n3ccccc3nc21	none
COc1ccc(C(=O)OCC(=O)c2c(N)n(C)c(=O)n(C)c2=O)c(OC)c1OC	PAFAH1B3 FP inh 26 (no result: LYPLA1 counter, LYPLA2 inh) | PAFAH1B3 confirm inactive
Cc1c(N=C2C=CC(=O)c3ccccc32)c(=O)n(-c2ccccc2)n1C	PAFAH1B3 FP inh 47 (no result: LYPLA1 counter, LYPLA2 inh, pPAFAH FP inh) | PAFAH1B3 confirm 37
O=C(CSc1nnc(NC(=O)C2CCC2)s1)Nc1ccccc1	none
O=C(N/N=C1\C/C(=N\NC(=O)c2ccncc2)c2ccccc21)c1ccncc1	PAFAH1B3 FP inh 28 | PAFAH1B3 confirm inactive
CC(=O)N1CCN(c2ccc(NCc3ccc(C)cc3)cc2)CC1	none
Cc1[nH]c2ccccc2c1/C=N/Nc1nc(N2CCCCC2)nc(N2CCCCC2)n1	PAFAH1B3 FP inh 26 | PAFAH1B3 confirm inactive
COc1cc2[nH]c(C(=O)N(C)Cc3ccccc3)cc2c(OC)c1OC	none
Cn1nc(C(C)(C)C)c(NC(=O)c2ccc(F)cc2)c1C(C)(C)C	PAFAH1B3 FP inh 31 | PAFAH1B3 confirm inactive
CN(C)CCOC1(Cc2ccc(F)cc2)CCC(C(C)(C)C)CC1 (stereo unspecified)	none (no result: LYPLA1 counter, LYPLA2 inh, pPAFAH FP inh)
O=[N+]([O-])c1ccccc1S(=O)(=O)N(CC(O)CN1CCCCC1)c1ccccc1 (stereo unspecified)	none
CC(=O)c1sc(C(C)(C)C)cc1NC(=O)/C=C/C(=O)O	PAFAH1B3 FP inh 44 | PAFAH1B3 confirm 35
Cc1cccc2c1NC(=O)C2=O	PAFAH1B3 FP inh 36 (no result: LYPLA1 counter, LYPLA2 inh, pPAFAH FP inh) | PAFAH1B3 confirm inactive
CCc1cccc2c(N=O)c(O)[nH]c12	PAFAH1B3 FP inh 28 | PAFAH1B3 confirm inactive
CCN(CC)S(=O)(=O)c1ccc(N2CCN(c3ccccc3O)CC2)nc1	none
O=C(N1CCCCC1)C12CC3CC(C1)CC(C(=O)N1CCCCC1)(C3)C2	PAFAH1B3 FP inh 39 | PAFAH1B3 confirm inactive
COc1cc(C2Nc3cccc4cccc(c34)N2)cc(OC)c1O	PAFAH1B3 FP inh 35 | PAFAH1B3 confirm inactive
CS(=O)(=O)N(CC(=O)NCCSc1ccccc1)c1ccc2c(c1)OCO2	none
COc1cc(NCCCC(C)N)c2ncccc2c1 (stereo unspecified)	PAFAH1B3 FP inh 53 (no result: LYPLA1 counter, LYPLA2 inh, pPAFAH FP inh) | PAFAH1B3 confirm inactive
C=CCn1c(NC(=O)c2ccc(Br)o2)c(S(=O)(=O)c2ccccc2)c2nc3ccccc3nc21	PAFAH1B3 FP inh 53 | PAFAH1B3 confirm inactive
COc1ccc2[nH]c(C(=O)N/N=C/c3ccc(O)cc3O)cc2c1	PAFAH1B3 FP inh 48 (no result: LYPLA1 counter, LYPLA2 inh, pPAFAH FP inh) | PAFAH1B3 confirm inactive
COc1ccc(N(/N=C2\Sc3ccccc3C2=O)C(C)=O)cc1	PAFAH1B3 FP inh 54 (no result: LYPLA1 counter, LYPLA2 inh, pPAFAH FP inh) | PAFAH1B3 confirm 60
O=C(NC1=C(NC2CCS(=O)(=O)C2)C(=O)c2ccccc2C1=O)c1ccccc1 (stereo unspecified)	PAFAH1B3 FP inh 66 | PAFAH1B3 confirm 36
[O-][n+]1c2c(c3c4non(O)c4ccc31)CCCC2	PAFAH1B3 FP inh 28 | PAFAH1B3 confirm inactive
CCO/C(C)=C1\C(=O)N(CC)c2ccccc21	none
COc1ccc(CCNC(=O)c2ccc(N3CCCC3=O)cc2)cc1OC	none
CC1(c2nnc(-c3ccncc3)o2)CC(c2ccc(F)cc2)=NO1 (stereo unspecified)	PAFAH1B3 FP inh 26 | PAFAH1B3 confirm inactive
O=C(O)c1ccc(NC2=C(n3nnc4ccccc43)C(=O)c3ccccc3C2=O)cc1	PAFAH1B3 FP inh 29 | PAFAH1B3 confirm 26
CCc1cc[n+](C2=C([O-])c3ccccc3C(=O)/C2=N\S(=O)(=O)c2cccs2)cc1	PAFAH1B3 FP inh 41 | PAFAH1B3 confirm 31
NC(=S)NN=C1c2ccccc2-c2c(F)c(F)c(F)c(F)c21	PAFAH1B3 FP inh 51 (no result: LYPLA1 counter, LYPLA2 inh, pPAFAH FP inh) | PAFAH1B3 confirm 46
CCCNS(=O)(=O)c1ccc(N2CCCC2=O)c([N+](=O)[O-])c1	none
O=C(COC(=O)c1ccccc1O)NCCC1=CCCCC1	none
Cc1c(OCc2ccccc2)c(=O)ccn1Cc1ccc(F)cc1	none
CCOC(=O)C1CCN(c2nc(N)c3c(N)nc(SCC(=O)O)cc3c2C#N)CC1	PAFAH1B3 FP inh 37 (no result: LYPLA1 counter, LYPLA2 inh, pPAFAH FP inh) | PAFAH1B3 confirm inactive
C=C1CCN([C@@H](C)C(=O)OCc2cccc(C)c2)S(=O)(=O)c2ccccc21	none
N#Cc1c(-c2ccco2)cc(-c2ccccc2)[nH]c1=O	none
O=S(=O)(NCCSc1nnnn1-c1ccccc1)c1cccs1	none
CCCCOC(=O)c1ccc(O)cc1	none
